Assay results from PubChem BioAssay.
Where “and” joins values, the source holds several entries; their conditions need not be identical. Equal values may be shown once. Calls of active or inactive are those of the source.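 The calls were made as follows, unless noted: active = inhibition at or above 50% relative to wild type and mutant plate controls; inactive = inhibition below 50%.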

Assays:
[1] = inhibitors of TNFa-induced NFkB p65 translocation, primary screen, imaging, HUVEC, MLSMR starter and 10KST1 sets (AID 438;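 active = inhibition above 20% together with a positive visual image hit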;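 also: compound added about 3h40 before a 20 min TNFalpha stimulation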;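 as to inhibition: signal is the nuclear over cytoplasmic p65 intensity ratio per well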); details: HUVEC TNFa-induced p65 nuclear translocation; cell count: measured here: nuclei count (cytotoxicity indicator), at 2.08 µM; inhibition: at 2 µM, stronger effect = higher value, 0% TNFa-plus-vehicle, 100% no-TNFa wells
[2] = reduction of polyQ htt aggregates in cells – imaging, exon1htt(103Q)mCFP cells, high-content imaging, primary screen (AID 483;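 active = visual image review flags a hit and inhibition of aggregation exceeds 20%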;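 also: compound exposure lasted 3 days before fixation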;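 as to nuclei count: percent of the per-plate median nuclei count of sample wells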); details: exon1htt(103Q)mCFP cell line, aggregate imaging, at 2 µM; inhibition of aggregation: stronger effect = higher value; nuclei count: measured here: cell count, toxicity
[3] = endothelial E-selectin expression blockers – imaging, HUVEC, immunofluorescence, MLSMR starter and 10KST1 sets, primary screen (AID 487;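 active = visually confirmed hit in the image check and inhibition above 20%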;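 as to inhibition: signal is fraction of cell area covered by stained E-selectin grains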;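 as to nuclei count: 100% = median nuclei count of all wells on the same plate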); details: HUVEC TNFalpha-induced E-selectin immunofluorescence imaging, at 2 µM; inhibition: stronger effect = higher value; nuclei count: measured here: cell number, toxicity
[4] = Primary imaging screen for DUSP6 inhibitors that restore phospho-Erk in transfected HeLa cells, chemical complementation (AID 609;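 active = compounds giving at least 50% inhibition in the cell-based MKP-3 phosphatase rescue imaging test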;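 as to inhibition: phospho-Erk level distribution per well compared with pooled transfected vehicle control wells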); details: HeLa MKP-3 transfected, phospho-Erk imaging KS statistic, at 10 µM, cells stimulated with TPA for 15 min
[5] = target: Dual specificity protein phosphatase 6 (Homo sapiens) (UniProt Q16828); test: as above; details: HeLa MKP-3 transfected, phospho-Erk imaging KS statistic; at 10 µM; stronger effect = higher value; cells stimulated with TPA for 15 min
[6] = target: Voltage-gated potassium channel subunit beta-2 (Rattus norvegicus) (UniProt P62483); test: inhibitors of rat Kvbeta2 reductase activity – biochemical, NADPH fluorescence, primary screen (AID 622;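 active = fluorescence slope higher than the sample average by over 3 SD, cut at about -0.22 in these data, passing the limit was not always enough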;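 also: slope of raw intensity against log time taken from 70 to 1610 s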); details: recombinant KvBeta, 4-cyanobenzaldehyde reduction, at 10 µM, stronger effect = higher value
[7] = target: Voltage-gated potassium channel subunit beta-2 (Rattus norvegicus) (UniProt P62483); test: enhancers of rat Kvbeta2 NADPH turnover – biochemical, NADPH fluorescence, primary screen (AID 623;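 active = NADPH fluorescence slope more negative than the mean of all samples by about 3 SD, 99.7% confidence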;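 also: fluorescence intensity change per second fitted from 20 to 320 s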); details: Recombinant KvBeta, NADPH fluorescence decrease slope, 10 min; at 10 µM; stronger effect = lower value
[8] = target: Alpha-2C adrenergic receptor (Homo sapiens) (UniProt P18825); test: compounds altering alpha2C-coupled GIRK flux – cell-based, HEK293 alpha2C/GIRK1/2, thallium flux, primary screen (AID 624;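 active = fluorescence slope after compound addition differing from the mean of all screened samples at 99.7% confidence, in either direction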;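 also: slope of fluorescence ratio to pre-addition baseline per second over 15 to 24 s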); details: thallium flux BTC fluorescence, at 10 µM, actives lie on both sides
[9] = inhibitors of larval lipid processing in zebrafish, primary screen, whole organism, PED6 fluorescence, gall bladder and intestine (AID 686;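 active = a full or partial loss of lipid-probe fluorescence in the fish gall bladder, intestine or both, judged by eye; inactive = no fluorescence loss, or compound toxic to the fish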;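 also: larvae 5 to 7 days old with five fish per well; signal comes from phospholipase A2 cleavage of quenched PED6 carried via bile; overnight exposure to compound and PED6 before scoring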); details: Zebrafish larvae PED6 lipid processing, fluorescence scoring; screened at 20 µM (by protocol)
[10] = loss of swimming-algae plug formation – whole organism, Chlamydomonas reinhardtii, WT vs cilia-less mutant, absorbance, 96-well, primary screen (AID 463189); details: Chlamydomonas reinhardtii gravitaxis, OD600 absorbance, 2 days; at 10 µM; stronger effect = higher value;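 also: 0% = wild type cc124 cells in DMSO and 100% = ciliumless bld1 mutant cells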
[11] = blockers of RIG-like receptor reporter activation – cell-based, Sendai virus stimulus, luciferase, 10K MLSCN set, TLR/RLR signaling modifier project, primary screen (AID 602276;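 active = inhibition at or above 50% at 10 µM; inactive = inhibition below 50%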;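 also: firefly luciferase from ISG56 promoter only with Renilla not read in this screen; 0% = Sendai virus plus DMSO and 100% = medium plus DMSO without virus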); details: HEK293 RL24 IRF3 luciferase reporter, at 10 µM, stronger effect = higher value
[12] = TLR3 IRF3 reporter activation blockers – cell-based, poly I:C stimulus, luciferase, 10K MLSCN set, primary screen (AID 602277;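 active = inhibition of the reporter signal at or above 50%; inactive = inhibition below 50%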); details: HEK293-TLR3 RL24 IRF3 luciferase reporter, at 10 µM, stronger effect = higher value
[13] = measured here: cell density z-score
[14] = measured here: nuclear c-Myc green intensity z-score
[15] = measured here: nuclear pErk red intensity z-score, stronger effect = higher value

Dual specificity protein phosphatase 6 (Homo sapiens), sequence (Q16828 whole entry, looked up): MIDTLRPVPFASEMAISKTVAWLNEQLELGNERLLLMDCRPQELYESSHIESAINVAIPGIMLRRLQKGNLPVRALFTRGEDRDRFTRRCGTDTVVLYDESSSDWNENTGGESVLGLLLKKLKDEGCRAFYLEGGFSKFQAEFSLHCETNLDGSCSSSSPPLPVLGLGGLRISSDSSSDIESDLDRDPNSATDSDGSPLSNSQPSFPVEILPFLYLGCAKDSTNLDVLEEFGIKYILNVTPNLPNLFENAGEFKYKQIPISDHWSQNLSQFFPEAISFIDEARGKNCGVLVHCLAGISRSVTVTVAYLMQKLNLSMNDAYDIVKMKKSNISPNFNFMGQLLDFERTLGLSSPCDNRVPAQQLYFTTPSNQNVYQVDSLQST
Voltage-gated potassium channel subunit beta-2 (Rattus norvegicus), sequence (P62483 whole entry, looked up): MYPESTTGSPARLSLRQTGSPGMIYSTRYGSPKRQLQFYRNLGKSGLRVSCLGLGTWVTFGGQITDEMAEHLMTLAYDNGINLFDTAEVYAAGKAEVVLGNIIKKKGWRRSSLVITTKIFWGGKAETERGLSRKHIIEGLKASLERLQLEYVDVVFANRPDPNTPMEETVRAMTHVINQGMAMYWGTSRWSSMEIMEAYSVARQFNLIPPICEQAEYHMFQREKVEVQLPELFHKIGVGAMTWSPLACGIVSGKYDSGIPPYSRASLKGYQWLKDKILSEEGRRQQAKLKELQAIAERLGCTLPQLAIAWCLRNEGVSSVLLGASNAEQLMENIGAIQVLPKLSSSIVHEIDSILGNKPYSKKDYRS
Alpha-2C adrenergic receptor (Homo sapiens), sequence (P18825 whole entry, looked up): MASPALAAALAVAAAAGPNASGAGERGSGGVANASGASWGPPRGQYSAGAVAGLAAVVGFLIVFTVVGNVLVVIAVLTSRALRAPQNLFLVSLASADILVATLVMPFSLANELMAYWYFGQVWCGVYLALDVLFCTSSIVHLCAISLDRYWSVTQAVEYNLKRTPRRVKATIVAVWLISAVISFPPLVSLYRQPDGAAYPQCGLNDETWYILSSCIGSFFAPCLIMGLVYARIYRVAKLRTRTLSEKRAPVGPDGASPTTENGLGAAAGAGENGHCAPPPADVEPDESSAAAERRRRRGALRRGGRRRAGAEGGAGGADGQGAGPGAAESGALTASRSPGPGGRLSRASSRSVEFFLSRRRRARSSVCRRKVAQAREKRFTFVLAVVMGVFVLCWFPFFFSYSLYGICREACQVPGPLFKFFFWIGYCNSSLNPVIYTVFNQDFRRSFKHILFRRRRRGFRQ

| SMILES | cell count [1] | inhibition [1] | inhibition of aggregation [2] | nuclei count [2] [%] | inhibition [3] | nuclei count [3] | z-score [4, 13] | z-score [4, 14] | z-score [4, 15] | inhibition [5] | fluorescence slope [6] | NADPH fluorescence slope [7] | slope [8] | outcome [9] | inhibition [10] | inhibition [11] | inhibition [12] |
| --- | --- | --- | --- | --- | --- | --- | --- | --- | --- | --- | --- | --- | --- | --- | --- | --- | --- |
| CSc1ccc2c(c1)N(CCC1CCCCN1C)c1ccccc1S2 (stereo not given) | 643 | -2.7% (inactive) | 4.7% (inactive) | 89.1 | -54.8% (inactive) | 119% | 0.315 | 3.44 | 1.46 | -4.44% (inactive) | -0.555 (inactive) | -5.2e-05 (inactive) | 0.00348 (inactive) | inactive | 77.2% (active) and 160% (active) | 32% (inactive) | 30% (inactive) |
| O=C(C1CCCCC1)N1CC(=O)N2CCc3ccccc3C2C1 (stereo not given) | 552 and 561 | -7.7% (inactive) and -4.1% (inactive) | 16.2% (inactive) | 109 | -103% (inactive) and -50.4% (inactive) | 115% and 103% | -1.12 and -0.574 | 0.266 and 0.927 | -0.413 and -1.5 | 1.48% (inactive) and 1.9e-07% (inactive) | -0.447 (inactive) and -0.51 (inactive) | 2.3e-05 (inactive) and -4.3e-06 (inactive) | 0.00517 (inactive) and 0.00493 (inactive) | inactive | 6.15% (inactive) and -13.5% (inactive) and -10.9% (inactive) | 8.76% (inactive) | 17.3% (inactive) |
| COCCCC/C(=N\OCCN)c1ccc(C(F)(F)F)cc1 | 514 | -7.2% (inactive) | -27.7% (inactive) | 100 | -121% (inactive) | 121% | 1.11 | -1.18 | 0.0602 | 9.37% (inactive) | -0.468 (inactive) | -6.2e-05 (inactive) | 0.00513 (inactive) | inactive | -1.98% (inactive) and -5.54% (inactive) | 5.66% (inactive) | 36.1% (inactive) |
| CC1(C)Cc2c(c(N3CCOCC3)nc3sc(C#N)c(N)c23)CS1 | 626 | -0.4% (inactive) | -6.4% (inactive) | 114 | -68.9% (inactive) | 120% | -0.238 | -0.405 | 0.382 | 5.42% (inactive) | -0.0293 (active) | -1.7e-06 (inactive) | 0.00535 (inactive) | inactive | 21.2% (inactive) | -2.57% (inactive) | 16.1% (inactive) |
| CCCCCC(=O)N1CC2(CC)CN(C(=O)CCCCC)CC(CC)(C1)C2=O | 548 | 4.4% (inactive) | 26.5% (inactive) | 90 | -77.8% (inactive) | 117% | 0.465 | -0.132 | -0.254 | 7.42% (inactive) | -0.308 (inactive) | -9.9e-07 (inactive) | 0.00431 (inactive) | inactive | 22.6% (inactive) | 3.77% (inactive) | 34.5% (inactive) |
| c1cc2c(cc1C1=Nn3c(nnc3C3CCCCC3)SC1)OCO2 | 636 | -0.8% (inactive) | 5.8% (inactive) | 31.9 | -52.3% (inactive) | 113% | -0.24 | 0.613 | -0.0709 | -6.06% (inactive) | -0.481 (inactive) | -8.1e-05 (inactive) | 0.00571 (inactive) | inactive | -5.58% (inactive) | 25.1% (inactive) | 31% (inactive) |
| COC(=O)CSc1nc(C)c(C(C)=O)cc1C#N | 505 | -8.8% (inactive) | 5.5% (inactive) | 86.1 | -16.5% (inactive) | 136% | -0.468 | -1.01 | -0.0332 | -8.95% (inactive) | -0.376 (inactive) | -3.7e-05 (inactive) | 0.00524 (inactive) | inactive | 13.8% (inactive) | 3.96% (inactive) | -12.7% (inactive) |
| COC(=O)[C@@H](N)Cc1ccc(O)cc1 | 550 | -6.9% (inactive) | 4.1% (inactive) | 91.1 | -9.7% (inactive) | 107% | -0.0639 | 0.189 | 0.26 | 11.3% (inactive) | -0.496 (inactive) | -7.7e-05 (inactive) | 0.00529 (inactive) | inactive | 15.2% (inactive) | 15.4% (inactive) | 27.7% (inactive) |
| COc1ccc(-c2nnc3sc(-c4c(OC)cccc4OC)nn23)cc1 | 498 | -7.5% (inactive) | 26.2% (inactive) | 28.4 | -176% (inactive) | 131% | -0.466 | -2.13 | -0.0898 | -6.06% (inactive) | -0.435 (inactive) | -0.000139 (inactive) | 0.00691 (inactive) | inactive | 14.7% (inactive) | 11.7% (inactive) | 13% (inactive) |
| Cc1cccc(N(C)C(=S)Oc2ccc3ccccc3c2)c1 | 604 | -0.1% (inactive) | 1.5% (inactive) | 115 | -124% (inactive) | 117% | -0.0512 | 0.405 | -0.61 | 5.42% (inactive) | -0.463 (inactive) | -2.6e-05 (inactive) | 0.00625 (inactive) | active; weak signal in gallbladder and intestine | 97.3% (active) | -6.47% (inactive) | -10.7% (inactive) |
| COCCOC(=O)C1=C(C)NC(C)=C(C(=O)OC(C)C)C1c1cccc([N+](=O)[O-])c1 (stereo not given) | 617 | -5.1% (inactive) | -29.1% (inactive) | 98.9 | -38.8% (inactive) | 122% | -0.996 | 0.882 | -0.963 | 32.3% (inactive) | -0.534 (inactive) | 2.5e-05 (inactive) | 0.00348 (inactive) | inactive | 10.2% (inactive) and -3.02% (inactive) | 19.6% (inactive) | 25.9% (inactive) |
| CCOC(=O)C1=C(C)N=C2SC(C)C(=O)N2C1c1cccc(F)c1 (stereo not given) | 400 | -2.2% (inactive) | 9.9% (inactive) | 102 | -10.3% (inactive) | 139% | -0.692 | 0.668 | 0.0738 | 5.42% (inactive) | -0.448 (inactive) | -0.000135 (inactive) | 0.00424 (inactive) | inactive | -0.443% (inactive) | 25.4% (inactive) | 20.1% (inactive) |
| C1CCC(C(CC2CCCCN2)C2CCCCC2)CC1 (stereo not given) | 585 | 4.5% (inactive) | -15.7% (inactive) | 101 | 0.5% (inactive) | 138% | 0.673 | 1.64 | 0.659 | 8% (inactive) | -0.498 (inactive) | -1.1e-05 (inactive) | 0.0027 (inactive) | inactive | 162% (active) | 33.8% (inactive) | 36.5% (inactive) |
| CC1(C)CC(=O)C=C(NCc2ccncc2)C1 | 623 | -5.3% (inactive) | -13.1% (inactive) | 100 | -98.8% (inactive) | 122% | 1.78 | -0.484 | -1.6 | 13.9% (inactive) | -0.497 (inactive) | -3.5e-05 (inactive) | 0.00534 (inactive) | inactive | -8.68% (inactive) | -0.503% (inactive) | 44.9% (inactive) |
| Brc1cccc(-c2cnc3n2CCCCC3)c1 | 517 | -12.1% (inactive) | 5.1% (inactive) | 76.5 | -58.1% (inactive) | 139% | 0.246 | -0.612 | 1.65 | -8.95% (inactive) | -0.446 (inactive) | -0.000303 (inactive) | 0.00481 (inactive) | inactive | 59.2% (active) | -2.77% (inactive) | -38% (inactive) |
| CC(C)[N+](C)(CCOC(=O)C1c2ccccc2Oc2ccccc21)C(C)C | 683 | -4.8% (inactive) | -28.8% (inactive) | 115 | -133% (inactive) | 138% | -0.466 | -0.573 | 0.578 | -2.46% (inactive) | -0.487 (inactive) | 2.5e-06 (inactive) | 0.00524 (inactive) | inactive | 0.683% (inactive) and 0.468% (inactive) | 20.3% (inactive) | 39.4% (inactive) |
| COc1cccc(Cn2c(Oc3ccccc3)nc3c2c(=O)n(C)c(=O)n3C)c1 | 373 | -4.8% (inactive) | 17.7% (inactive) | 87.9 | -67.3% (inactive) | 150% | -0.332 | -0.584 | 0.142 | 1.04% (inactive) | -0.369 (inactive) | -2.2e-05 (inactive) | 0.00481 (inactive) | inactive | 8.33% (inactive) | 19.3% (inactive) | 10.3% (inactive) |
| CCNC(=O)N(C(=O)NCC)n1c(C)nnc1C | 615 | -11.1% (inactive) | 16.9% (inactive) | 96.4 | 28.7% (inactive) | 130% | -1.98 | 1.53 | -0.158 | 1.12% (inactive) | -0.413 (inactive) | -6e-05 (inactive) | 0.00476 (inactive) | inactive | 11% (inactive) | 9.47% (inactive) | 14% (inactive) |
| OCCN(CCO)c1nc(N2CCCCC2)c2nc(N(CCO)CCO)nc(N3CCCCC3)c2n1 | 547 | -6.1% (inactive) | -4% (inactive) | 110 | -59.7% (inactive) | 134% | 0.412 | 0.0897 | 0.61 | -0.493% (inactive) | -0.056 (active) | -1.2e-07 (inactive) | 0 (inactive) | inactive | 1.16% (inactive) and 19.1% (inactive) | 10.6% (inactive) | -14.4% (inactive) |
| O=c1oc2cc(O)ccc2c2oc3cc(O)ccc3c12 | 610 | 3.6% (inactive) | 11.2% (inactive) | 78.7 | -22% (inactive) | 112% | 0.528 | 1.66 | -1.32 | 25.7% (inactive) | -0.398 (inactive) | -1e-05 (inactive) | 0.00469 (inactive) | inactive | 6.48% (inactive) | 12.4% (inactive) | 41.2% (inactive) |
